# Measurements: ChEMBL document CHEMBL3988442, “University of Dundee, Small-Polar-MMV Screening Library” (2021)
# The campaign covered roughly 48,000 compounds. About 13,000 (27%) showed an effect of 50% or more. The list shows a part of the results.
# Test system: Wolbachia pipientis
# Test: Anti-Wolbachia Cell-Based Screen
# Assay type: functional
# Design: scale not given: in the data most compounds retested in dose-response had high values
# Settings: 5 µM
row,Compound,Percent Effect
1,CCc1nnc2n1CCN(Cc1csc(-c3ccsc3)n1)C2,-5.09%
2,CCOCC(=O)N1C[C@@H]2COC[C@H](c3nc(C)no3)[C@@H]2C1,1.076%
3,CS(=O)(=O)NCCN1CCOC2(CCc3ccccc32)C1 (stereo unspecified),9.722%
4,CCc1cnc(N2CCC3(CC2)CCN(c2cnn(C)c2)C3=O)nc1,-11.71%
5,Cc1cnn(CC2CN(Cc3ccc(C(N)=O)cc3)CCO2)c1 (stereo unspecified),85.4%
6,CN(C)c1cncc(C2CCN(C(=O)CO)CC2)n1,-8.172%
7,Cc1ccc(F)c(S(=O)(=O)NCc2cccc(CS(C)(=O)=O)c2)c1,-5.265%
8,CCOc1ccccc1NC(=O)CN(C)Cc1ccccc1Cl,6.554%
9,CC(c1nccs1)N(C)S(=O)(=O)NCc1ccccc1 (stereo unspecified),97.09%
10,O=C(O)C(F)(F)F.O=C1[C@H]2CN(CC3CCOCC3)C[C@H]2CN1Cc1cccc(F)c1,-3.595%
11,CCn1cnnc1CNC(=O)N1CCOC(c2ccc(F)cc2)C1 (stereo unspecified),-19.34%
12,O=C(O)C1CCN(c2ccc(Sc3ccc(Br)cc3)nn2)CC1,-8.294%
13,CCN1CCC2(CC1)CC(NC(=O)c1ccnnc1)c1ccccc12.O=C(O)C(F)(F)F (stereo unspecified),-6.669%
14,CSCC[C@H](NC(C)=O)C(=O)N(C)Cc1ccc(-n2cccn2)cc1,-22.5%
15,CCC[C@@H]1CN(C(=O)c2ccccc2-c2ncc[nH]2)C[C@H]1N(C)C,29.83%
16,CC(C)CC(=O)N1CC(=O)c2sc(Nc3ccc(C#N)cc3)nc2C1,99.17%
17,O=S(=O)(CCc1ccccc1)Nc1cc(Cl)ccn1,-16.02%
18,CC(O)(CCc1ccccc1)CNC(=O)c1ccsc1 (stereo unspecified),16.96%
19,Cn1cccc1CCC(=O)N1CCC2(CC1)c1ccccc1CC2O (stereo unspecified),8.573%
20,CN1CC(c2ccccc2)CC12CCN(C(=O)c1ccc(Cl)cn1)CC2 (stereo unspecified),-6.025%
21,Cc1nnc(CN(Cc2ccccc2Br)C2CC2)o1,-0.8138%
22,Cc1cnn(CCNCc2ccc(OCc3csc(C)n3)cc2)c1,-5.1%
23,COc1ccc(CCNC(=O)CN2CCOCS2(=O)=O)cc1,-7.481%

row,Compound,Percent Effect
1,CC(=O)N1CCCC2(C1)CN(c1ncc(C)cn1)CCO2.O=C(O)C(F)(F)F (stereo unspecified),-4.18%
2,O=C(c1ccn(-c2cccc(Cl)c2)n1)N1CCN(C2CC2)CC1,7.351%
3,CCOCC1CN(S(=O)(=O)N(C)C)Cc2cnn(CC3CC3)c21.O=C(O)C(F)(F)F (stereo unspecified),-12.89%
4,COCCN1CCCC2(CCN(c3nc(C)nc4c3CCC4)C2)C1=O (stereo unspecified),-6.714%
5,Cc1cc(CS(=O)(=O)C(C)c2ccc(F)cc2)on1 (stereo unspecified),-4.028%
6,CN1CCCC(CCC(=O)N2CCc3sc(C(=O)N(C)C)cc3C2)C1 (stereo unspecified),-22.79%
7,CNc1nc2c(c(C(=O)N3CCCC3)n1)CN(C(=O)CCSC)CC2,109.5%
8,O=C(C1CCCN(Cc2cccc(F)c2)C1)N1CCc2sccc2C1 (stereo unspecified),1.206%
9,O=C(NC1CC(=O)N(C2CC2)C1)c1cccs1 (stereo unspecified),3.357%
10,CC(C)(C)n1cc(CNC2CCN(C(=O)c3ccoc3)CC2)cn1.Cl,4.064%
11,CN1CCN(Cc2cccc(NCc3ncc[nH]3)c2)CC1,-6.689%
12,Cc1cccc(NC2CCN(C(=O)Nc3ccc(F)cc3C)CC2)n1,119.5%
13,Cc1cc(N2CCN(C(=O)c3cc(Cl)c[nH]3)CC2)nc(N)n1,3.543%
14,Cc1ccc(CSc2nc(N)cc(NCCS(=O)(=O)N(C)C)n2)cc1,94.01%
15,COC(=O)c1ccc(NC(=O)[C@@H]2CCCN2C(=O)c2ccco2)s1,-1.409%
16,COc1ccc(NC(=O)Cn2nc(C)c(C)cc2=O)c(OC)c1,-17.24%
17,Cc1nc(C)n(CC2CCCCN2CCCO)n1 (stereo unspecified),0.7848%
18,O=C(O)C(F)(F)F.O=C(O)C(F)(F)F.c1ccc(OCc2nnc3n2CCN(Cc2ccco2)C3)nc1,6.411%
19,O=C(c1ccccc1-c1ccccc1)N1CCOC2(CNCCOC2)C1 (stereo unspecified),-21.41%
20,CCC(C)N1CCc2nc(N3CCCC3)nc(NC(C)C)c2C1 (stereo unspecified),120.2%
21,Cc1csc(C(C)(C)NCC(=O)N(C)Cc2ccc(C)o2)n1,102.3%
22,CCCn1nc(-c2nc(C3CC3)no2)ccc1=O,-1.199%
23,CCc1cn[nH]c1C1CCCN(C(=O)c2ncoc2C(C)C)C1 (stereo unspecified),0.179%

row,Compound,Percent Effect
1,CCOc1ccc(CNCc2cccnc2N(C)C)cc1,80.05%
2,CN(Cc1cccc(F)c1)C(=O)CN1CCCC(Cn2cncn2)C1 (stereo unspecified),16.73%
3,Cn1cc(CN2CCC(F)(F)C3(CCN(c4ncccn4)C3)C2)cn1.O=C(O)C(F)(F)F.O=C(O)C(F)(F)F (stereo unspecified),111.9%
4,CC(NC(=O)NCc1ccc(Cl)cc1)c1ccccn1 (stereo unspecified),9.197%
5,O=C(C1CCOC1)N1CCC2(CC1)Cc1ccccc1CNC2=O (stereo unspecified),-36.36%
6,CCC(C)(NCC(=O)NC(=O)NC)c1nccs1 (stereo unspecified),3.438%
7,CC(C#N)CSc1ccccc1NCC(=O)Nc1ccccc1 (stereo unspecified),-8.038%
8,COCc1ccccc1NC(=O)NC(C)c1ccc(C)o1 (stereo unspecified),-2.277%
9,O=C(NCc1cccc(N2CCCCC2=O)c1)[C@@H](O)c1ccccc1,-1.556%
10,Cn1cncc1CNC1CC2(CCN(CC3CC3)CC2)c2ccccc21.O=C(O)C(F)(F)F.O=C(O)C(F)(F)F (stereo unspecified),-10.77%
11,Cc1cc(NCCc2nc(C)cs2)nc(-c2cccnc2)n1,101.8%
12,CC(C)C[C@H](N)COc1cccc(F)c1Oc1cccc(Cl)c1,101.2%
13,Cc1c(C)n(CC(O)CN2CCN(CCO)CC2)c2c(Cl)cccc12.Cl (stereo unspecified),3.197%
14,COc1c(C)cc(C(C(=O)O)N(C)Cc2ccn[nH]2)cc1C (stereo unspecified),-0.04634%
15,O=C(NCCSC1CCCC1)c1cnccn1,5.351%
16,CC(C)(C)c1cc(C[C@H]2CNCC[C@H]2CC(=O)NCc2cccs2)no1,1.711%
17,Cc1ncsc1CCC(=O)N1CCCC1c1cccnc1 (stereo unspecified),-20.99%
18,Cc1cc(-c2ccccc2C(=O)O)nc(C2CCCN(C(C)C)C2)n1 (stereo unspecified),128.4%
19,COCC(=O)N1C[C@@H](c2cc(O)nc(C)n2)[C@H](c2ccccc2F)C1,108.7%
20,c1ccc(Cn2cc(CNC3CCc4ncnn4C3)cn2)cc1 (stereo unspecified),1.382%
21,CCN(CC)c1ncc(Cl)c(C(=O)NC2CCC(O)CC2)n1 (stereo unspecified),-11%
22,Cn1cc(C(=O)N2CCCC(CN3CCCC3=O)C2)cn1 (stereo unspecified),73.94%
23,OCCNc1cc(-c2nccnc2N2CCCC2)c2cc[nH]c2n1,104.7%

row,Compound,Percent Effect
1,Cc1cc(C(=O)NCC2CCC3(CC2)OCCO3)[nH]n1,-25.64%
2,CC(C)c1ccc(S(=O)(=O)N2CCCC3(CCCN3S(C)(=O)=O)C2)cc1 (stereo unspecified),108.3%
3,CC(CNS(N)(=O)=O)Oc1ccc(Cl)cc1 (stereo unspecified),-13.16%
4,COCCCS(=O)(=O)N1CCN(C(=O)CO)CC1,-3.721%
5,NC1CCCCN(Cc2ccccc2CS(=O)(=O)c2ccccc2)C1 (stereo unspecified),-12.21%
6,Cc1noc(C)c1CN1CC[C@H]2OCC[C@@H](C(=O)NCC3CC3)[C@@H]2C1.O=C(O)C(F)(F)F,-16.42%
7,CN1CCN(Cc2cccc(NCc3cc[nH]n3)c2)CC1,-14.54%
8,Cc1ccccc1N1CCCN(C(=O)CCc2ccncc2)CC1,5.689%
9,Cc1ccc(CN(C)C(=O)CN2CCCCC2Cn2cncn2)cc1 (stereo unspecified),-11.49%
10,N#Cc1cccc(N2CCCC3(CCC(=O)N(C4CCCC4)C3)C2)n1 (stereo unspecified),106.1%
11,CSc1ccc(OCCN2CCNC(=O)CC2)cc1,106.2%
12,CCC(O)CN(CC(=O)Nc1cc(C)no1)c1ccccc1 (stereo unspecified),5.147%
13,Cc1nccnc1N1CCC(Cc2ccccc2Cl)(C(=O)O)CC1,4.229%
14,CN(C)C(=O)CNC(=O)c1nc2c(s1)CCCN2Cc1ccccc1,-13.23%
15,CN(Cc1cc(F)ccc1F)CC(C)(CO)CO,17.08%
16,Cc1occc1C(=O)N1C[C@@H]2CCCO[C@@H]2[C@H](NC(=O)CC2CC2)C1,111.2%
17,Cc1noc(NC(=O)c2ccc(Br)cc2)n1,7.251%
18,O=C(c1ccoc1)N1C[C@@H]2CN(c3ncccn3)C[C@@H]2C1,-12.12%
19,CC(C)CN1CCCC1c1cc[nH]n1 (stereo unspecified),114.8%
20,Cc1nc(NC(=O)N2CCCC(C(C)(C)O)C2)nn1C (stereo unspecified),7.598%
21,Cc1cccc(N2N=C(C(=O)NC(C)CCc3ccco3)CCC2=O)c1 (stereo unspecified),5.008%
22,Cc1ccsc1C(=O)NC1CCN(c2cnn(C)c2)C1=O (stereo unspecified),-14.12%
23,Cc1nc(CNC(=O)C(C)(C)c2ccc(F)cc2)no1,7.656%

row,Compound,Percent Effect
1,CCC(=O)N1CCC2(CC1)CC(CC(N)=O)c1ccc(F)cc12 (stereo unspecified),3.39%
2,c1cnn(CC2CN(CCc3ccncc3)CCO2)c1 (stereo unspecified),0.6004%
3,CCOc1ccccc1NC(C)C(=O)N(C)Cc1cccc(F)c1 (stereo unspecified),13.58%
4,CC(C)c1nc(C2CCCN(C(=O)c3ccc4c(c3)COC4)C2)no1 (stereo unspecified),126.8%
5,CCOc1ccc(CN(CCC#N)CCN2CCOCC2)cc1OC,119.9%
6,CCN(Cc1ccc(Cl)s1)S(=O)(=O)CC,-12.66%
7,O=C(CN1C(=O)CCC1=O)N1Cc2cncnc2C1,12.03%
8,CC(NC(=O)c1cc(-c2cccc(Cl)c2)no1)C(=O)N(C)C (stereo unspecified),-38.11%
9,Cc1nocc1C(=O)N1CCCC2(CCN(c3ccsc3)C2=O)C1 (stereo unspecified),2.801%
10,O=C(c1cscn1)N1C[C@@H]2[C@@H](C1)OCC(=O)N2CC1CCCC1,-7.986%
11,O=C(CCNC(=O)c1ccccc1N1CCOCC1)NC1CCCC1,3.858%
12,Cc1cn2c(=O)c(-c3ccnc(N[C@@H]4CCOC4)n3)cnc2s1,101%
13,CC(NCCCn1cccn1)c1ccc(N2CCCS2(=O)=O)cc1 (stereo unspecified),-2.983%
14,CCCc1nnc(N2CCN(c3ccccc3OCC)CC2)o1,99.15%
15,CC(C)CNC(=O)C1=NOC2(CCN(Cc3cccc(C#N)c3)C2)C1 (stereo unspecified),102.8%
16,CC(CN(C)Cc1cccc(-n2cccn2)c1)C(F)(F)F (stereo unspecified),100.7%
17,NC(=O)N1CCCC(C(=O)NCc2ccccc2OC(F)(F)F)C1 (stereo unspecified),21.92%
18,Fc1cc(CNCCn2cccn2)ccc1-n1cncn1,-7.055%
19,COCCC(=O)N1Cc2cnc(Cc3ccc(OC)cc3)nc2C1,-12.22%
